Our source for the outcome values is PubChem BioAssay AID1117283 (Broad Institute, 2014).

Results with a measured potency or affinity are listed apart. Active and inactive are the calls of the source.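 How the source made its calls: active means fluorescent signal decreased by at least 40%; inconclusive means no clear call, values can overlap the other calls; inactive means the rest, including activity opposite to the expected direction.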

This test in a line: inhibition of fibronectin matrix deposition – AH1F cells, Alexa488-fibronectin fluorescence, cherry-pick, set 2, dose response (AID 1117283).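 Further: AH1F fibroblasts given Alexa488-labelled fibronectin at 24 nM final.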 Conditions: AH1F fibroblasts, overnight; series mostly up to 35 µM.
As for `Cn1cc([N+](=O)[O-])c(C(=O)Nc2cc(Oc3ccccc3)cc([N+](=O)[O-])c2)n1`, the outcome was inactive.

In the case of `COc1ccc(Cl)cc1NC(=O)CSc1nc(Nc2ccccc2)nc(N2CCOCC2)n1`, the outcome was inactive.

For `CO[C@H]1CN(C)C(=O)c2cc(NC(C)=O)ccc2OC[C@@H](C)N(C(=O)CN2CCOCC2)C[C@H]1C`, the compound was called inactive.

In the case of `CO[C@H]1CN(C)C(=O)c2cc(NC(=O)Nc3ccc(Cl)c(Cl)c3)ccc2OC[C@H](C)NC[C@H]1C`, the result was inactive.

With `OC(CNC1CCCc2ccccc21)COc1c(Cl)cccc1Cl` (configuration not stated), the outcome was inactive.

Consider `Nc1nc(-c2cc3c(cc2Cl)OCCO3)cs1`, for which the compound was classed as inactive.

Take `C[C@H](O)C#Cc1ccc2c(c1)O[C@H](CN(C)C)[C@H](C)CN([C@@H](C)CO)S2(=O)=O`: the compound was classed as inactive.

Turning to `COc1ccc(-c2oc3ncnc(NCCCN4CCOCC4)c3c2-c2ccc(OC)cc2)cc1`, the result was inactive.

With `O=C(CSc1nc2ncc(Cl)cc2[nH]1)c1c[nH]c2ccccc12`, the outcome was inactive.

With `Cc1ccc([N+](=O)[O-])cc1NC(=O)CN(C(=O)c1ccccc1Cl)C1CCCCC1`, the outcome was inactive.

Regarding `O=C(CC1Nc2ccccc2NC1=O)Nc1ccc2c(c1)OCO2` (configuration not stated), the call was inactive.

For the compound `CN1c2ccc(-c3ccccc3)cc2[C@@H]2[C@@H](CCN2C(=O)CN2CCOCC2)[C@@H]1CO`, the compound was classed as inactive.

In the case of `C[C@H]1CN([C@@H](C)CO)C(=O)c2cc(-c3ccccc3)cnc2O[C@H]1CN(C)C(=O)c1cccc(F)c1`, the compound was called inactive.

Turning to `CN1CCN(C(=O)c2cccc(-c3cnc4cnc(-c5ccccc5Oc5ccccc5)cn34)c2)CC1`, the result was inactive.

Regarding `COc1ccc(CN(C2CCCC2)S(=O)(=O)c2ccc(-n3cnnn3)cc2)cc1OC`, the compound was called inactive.

Consider `Cc1ccc(CS(=O)Cc2ccc(C(=O)NC3CCCC(C)C3C)o2)cc1` (configuration not stated), for which the outcome was inactive.

Regarding `Cc1cccc(NC(=O)c2ccc(C3SCC(=O)N3CCc3ccccc3)cc2)c1` (configuration not stated), the call was inactive.

With `C=CCC[C@H](Cc1ccc(F)cc1)C(=O)OC[C@H](Cc1c[nH]c2ccccc12)NC(=O)[C@@H](CC=C)CC(=O)N[C@@H](CO)Cc1ccccc1`, the result was inactive.

In the case of `C[C@H]1CN([C@@H](C)CO)C(=O)c2cc(NC(=O)C3CCCCC3)ccc2O[C@H]1CN(C)Cc1ccc(-c2ccccc2)cc1`, the compound was classed as inactive.

For `O=C(Nc1ccccc1F)N1C[C@@H]2[C@H](c3ccccc31)[C@H](CO)N2C(=O)C1CCOCC1`, the call was inactive.

For `CCOC(=O)c1cnc(SCc2nc(N)nc(Nc3ccc(OC)cc3)n2)nc1N`, the outcome was inactive.

Consider `Cc1ccn2cc(-c3ccc(NC(=O)c4ccco4)cc3)nc2c1`, for which the call was inactive.

As to `COC(=O)c1cn(CC(=O)NCc2ccco2)c2ccccc12`, the outcome was inactive.

With `CC(C)(C)[S@@](=O)N1Cc2cc(C(=O)NCc3ccccc3F)nc(-c3cccc(-c4ccncc4)c3)c2[C@H]1CCO`, the compound was classed as inactive.

As for `C[C@H](CO)N1C[C@H](C)[C@H](CN(C)C(=O)c2cccc(F)c2)Oc2ncc(-c3ccccc3)cc2C1=O`, the compound was called inactive.

`N#C[C@@H]1[C@@H](c2ccccc2C2=CCCCC2)[C@@H](CO)N1S(=O)(=O)c1ccccc1`: the compound was called inactive.

As for `CO[C@H]1CN(C)C(=O)c2cc(NC(=O)Nc3cc(Cl)cc(Cl)c3)ccc2OC[C@H](C)NC[C@H]1C`, the outcome was inactive.

For `C[C@@H]1CN([C@@H](C)CO)C(=O)c2cc(NC(=O)C3CCCCC3)ccc2O[C@H]1CN(C)Cc1ccc(-c2ccccc2)cc1`, the call was inactive.

On to `CCCCNC(=O)Nc1nc2ccc(CC)cc2s1`, for which the call was inactive.

As to `CO[C@@H]1CN(C)C(=O)c2ccc(NC(=O)Nc3ccc(Cl)c(Cl)c3)cc2OC[C@@H](C)NC[C@@H]1C`, the outcome was inactive.

Take `O=S(=O)(c1ccccc1F)N1CC[C@@H]2[C@@H](CO)Nc3ccc(-c4cccc(F)c4)cc3[C@@H]21`: the outcome was inactive.

On to `CN(C)C(=O)c1ccc(-c2ccc3c(c2)[C@@H]2[C@@H](CCN2C(=O)c2ccc(F)cc2)[C@H](CO)N3C)cc1`, for which the call was inactive.

Take `NC(=O)C1=C[C@H](c2coc3ccccc3c2=O)C[C@H](OCCCCO)O1`: the result was inactive.

`CCC(C)(C)NC(=O)C(OC(=O)c1ccco1)c1ccccc1OC` (configuration not stated): the compound was called inactive.

As to `O=C(CN1CCCC1)Nc1ccc(Oc2ccc(NC(=O)CN3CCCC3)cc2)cc1`, the compound was called inactive.

On to `CC(C)CNC(=O)c1coc(=O)c(Br)c1`, for which the compound was called inactive.

As for `C[C@@H]1CN([C@@H](C)CO)C(=O)c2cc(-c3ccccc3)cnc2O[C@@H]1CN(C)C(=O)c1cccc(F)c1`, the compound was classed as inactive.
